Experimental data from PubChem BioAssay (EPA / NIEHS).
Inconclusive results are not listed. Activity calls are given as the source filed them. The calls were made as follows: active = hit-call score of the fitted dose curve at least 0.9, where 1 is the maximum; inconclusive = response in the unintended direction; inactive = score below 0.9.

How the values were obtained:
[1] = TOX21_p53_BLA_p2_viability: Viability Assessment in the Tox21 HCT-116 p53 Agonism Beta-lactamase Assay, Phase 2 (AID 2283591);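 also: compound exposure lasted 16 h at 37 °C; actives lower the ATP signal meaning cytotoxicity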
Summary of the method: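 HCT116 p53-bla cells, 4000/well, dosed after 5 h plating (217-fold dilution of DMSO stocks) and incubated 16 h at 37C. Viability taken as cellular ATP by CellTiter-Glo luminescence after 30 min RT; signal loss marks cytotoxicity.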

[2] = target: Cellular tumor antigen p53 (Homo sapiens) (UniProt P04637); assay: TOX21_p53_BLA_p2_ratio: Tox21 HCT-116 p53 Agonism Beta-lactamase Assay, Ratio, Phase 2 (AID 2283592)
Sequence of Cellular tumor antigen p53 (Homo sapiens) (P04637 whole entry, looked up): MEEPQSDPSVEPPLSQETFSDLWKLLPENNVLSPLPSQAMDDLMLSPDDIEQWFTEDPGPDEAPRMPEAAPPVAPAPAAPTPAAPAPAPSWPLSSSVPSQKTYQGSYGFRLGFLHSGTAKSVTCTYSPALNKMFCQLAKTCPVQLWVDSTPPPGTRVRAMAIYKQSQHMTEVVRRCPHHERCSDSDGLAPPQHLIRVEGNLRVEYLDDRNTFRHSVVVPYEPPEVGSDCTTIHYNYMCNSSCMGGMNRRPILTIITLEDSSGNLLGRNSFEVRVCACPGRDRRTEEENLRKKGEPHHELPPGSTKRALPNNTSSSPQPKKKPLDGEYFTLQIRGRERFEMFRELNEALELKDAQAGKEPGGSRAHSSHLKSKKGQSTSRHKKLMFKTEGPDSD
Summary of the method: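 HCT116 p53-bla; 4000 cells/well; 5 h pre-incubation; cpd in DMSO, 217-fold dilution; 16 h 37C/5% CO2; CCF4-AM 2 h RT; Ex 405, Em 460/530 ratio; DMSO = baseline; positive fitting direction.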

[3] = target: Cellular tumor antigen p53 (Homo sapiens) (UniProt P04637); assay: TOX21_p53_BLA_p3_ratio: Tox21 HCT-116 p53 Agonism Beta-lactamase Assay, Ratio, Phase 3 (AID 2283596)
Summary of the method: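 HCT116 p53-bla cells (4000/well) given compound in DMSO (217-fold dilution) after 5 h, incubated 16 h at 37C. CCF4-AM substrate 2 h at room temperature; 460/530 nm emission ratio, gain fitted against DMSO.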

[4] = TOX21_p53_BLA_p4_viability: Viability Assessment in the Tox21 HCT-116 p53 Agonism Beta-lactamase Assay, Phase 4 (AID 2283597);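 also: hits lower the luminescence signal meaning cytotoxicity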
Summary of the method: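 Cells plated, 5 h pre-incubation; DMSO compounds pinned (217-fold dilution); 16 h, 37C/5% CO2; CCF4-AM 2 h RT; CellTiter-Glo 30 min RT; luminescence read.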

[5] = target: Cellular tumor antigen p53 (Homo sapiens) (UniProt P04637); assay: TOX21_p53_BLA_p5_ratio: Tox21 HCT-116 p53 Agonism Beta-lactamase Assay, Ratio, Phase 5 (AID 2283599)
Summary of the method: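 HCT-116 p53-bla cells (4000/well) plated 5 h, dosed with compound (217-fold DMSO dilution) for 16 h at 37 C; CCF4-AM substrate 2 h at room temperature. Activity is the 460/530 nm emission ratio (405 nm excitation), fitted in gain-of-signal direction versus DMSO.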

[6] = TOX21_p53_BLA_p5_viability: Viability Assessment in the Tox21 HCT-116 p53 Agonism Beta-lactamase Assay, Phase 5 (AID 2283600)
Summary of the method: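 4000 cells/well; 5 h pre-incubation; DMSO compounds pin-transferred, 217-fold dilution; 16 h, 37C/5% CO2; CCF4-AM 2 h RT; CellTiter-Glo 30 min RT; luminescence.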

[7] = target: Cellular tumor antigen p53 (Homo sapiens) (UniProt P04637); assay: TOX21_p53_BLA_p4_ratio: Tox21 HCT-116 p53 Agonism Beta-lactamase Assay, Ratio, Phase 4 (AID 2283601)
Summary of the method: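 HCT-116 p53 beta-lactamase reporter cells (4000/well) preincubated 5 h, then compound (217-fold dilution of DMSO stock) for 16 h at 37C. CCF4-AM substrate added 2 h at room temperature; 460/530 nm emission ratio fitted upward versus DMSO.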

Measured: AC50

NCc1ccccc1CC(=O)N[C@@H]1C(=O)N2C(C(=O)O)=C(CSc3nnnn3CC(=O)O)CS[C@H]12
not listed: [7]
inactive: all other assays above

O=C(O)CCC(=O)c1ccc(-c2ccccc2)cc1
not listed: [7]
inactive: all other assays above

NC(=O)[C@H]1O[C@@H](O)[C@H](O)[C@@H](O)[C@@H]1O
not listed: [7]
inactive: all other assays above

c1ccc2cc(C3=NCCN3)ccc2c1
not listed: [6] | [7]
inactive: all other assays above

O=S(=O)(O)C(F)(F)F
inactive: all assays above

O=CC(=O)c1ccccc1
inactive: all assays above

CCOc1ccc2nc(N)sc2c1
not listed: [7]
inactive: all other assays above

Cc1c(C)n(CCN(C)C)c2ccc(C(=O)OCCN(C)C)cc12
active: [7] 40.2 µM
inactive: all other assays above

O=C(O)[C@@H]1C[C@H](CP(=O)(O)O)CCN1
not listed: [6] | [7]
inactive: all other assays above

O=C(O)Cn1c(C(=O)Nc2nc(-c3ccccc3Cl)cs2)cc2ccccc21
active: [4] 38.9 µM | [5] 37.1 µM | [6] 40.7 µM
inactive: all other assays above

CCN(CC)CCCC(C)Nc1c2ccc(Cl)cc2nc2ccc(OC)cc12 (stereo unspecified)
inactive: [1] | [4] | [6]
active: [2] 25.8 µM | [3] 23.7 µM | [5] 38.7 µM | [7] 35.1 µM

CCC(=O)OC/C=C/c1ccccc1
not listed: [6] | [7]
inactive: all other assays above

C[C@@H]1NC(=O)[C@@H](N)CNC(=O)[C@H](C2CCNC(N)=N2)NC(=O)/C(=C/NC(N)=O)NC(=O)[C@H](CNC(=O)C[C@@H](N)CCCN)NC1=O (stereo partly specified)
inactive: all assays above

CCOC(=O)OC(C)OC1=C(C(=O)Nc2ccccn2)N(C)S(=O)(=O)c2ccccc21 (stereo unspecified)
inactive: all assays above

CC(=O)Oc1cccc(O)c1
not listed: [7]
inactive: all other assays above

CN(C)c1ccc(C2(c3ccc(N(C)C)cc3)OC(=O)c3cc(N(C)C)ccc32)cc1
active: [2] 60.7 µM | [3] 13.5 µM | [7] 38.5 µM
inactive: all other assays above

Cc1c(C(C)C)c(=O)n(-c2ccccc2)n1C
not listed: [7]
inactive: all other assays above

NC(=O)c1ncn([C@@H]2O[C@H](CO)[C@@H](O)[C@H]2O)c1O
inactive: all assays above

CCCCCCOc1ccccc1C(N)=O
not listed: [7]
inactive: all other assays above

O=C=Nc1ccc(Cc2ccc(N=C=O)cc2)cc1
not listed: [7]
inactive: all other assays above

CC(C)NCC(O)c1ccc(NS(C)(=O)=O)cc1 (stereo unspecified)
not listed: [7]
inactive: all other assays above

Cc1cc(C(C)(C)C)c(O)c(C)c1CC1=NCCN1
inactive: all assays above

CCCOC(=O)C(C)O (stereo unspecified)
inactive: all assays above

OCC=CCO
not listed: [6] | [7]
inactive: all other assays above

OCCCCCCO
not listed: [7]
inactive: all other assays above

CCCCC(CC)COCCCN (stereo unspecified)
inactive: all assays above

Clc1ccc2n[nH]nc2c1
active: [5] 55.7 µM
inactive: all other assays above
